# Laboratory results as given in PubChem BioAssay (Tox21).
# Results filed as inconclusive are left out. Unmarked numbers belong to inactive results. The call rests on the fitted dose curve; in most records, active means well fitted cell-killing curve with a large enough effect in the repeat runs; inconclusive means weak or mixed curves; inactive means no such curve, though single readings can be large or run the other way. Non-standard residues stand in square brackets, D forms with d. Residues, ends and D or L forms follow the SMILES beside them. *: point of attachment. Sta = CC(C)C[C@H](N)[C@@H](O)CC(=O)O; Isovaleryl = CC(C)CC(=O)*
# Assay: qHTS assay to identify small molecule antagonists of the peroxisome proliferator-activated receptor delta (PPARd) signaling pathway - cell viability counter screen (AID 743213); further: nearly all actives have a fitted effect of over 50% in size
# Settings: PPARd-bla HEK293H viability, CellTiter-Glo luminescence, 17 h; series mostly up to 62 µM; viability change, negative = cytotoxic: at the top concentration
# Text: U.S. Tox21 Program National Center for Advancing Translational Sciences [NCATS] NIH Chemical Genomics Center [NCGC] U.S. Environmental Protection Agency [EPA] National Institutes of Environmental Health Sciences [NIEHS] National Toxicology Program [NTP] U.S. Food and Drug Administration [FDA] Tox21 Assay Overview: The peroxisome proliferator-activated receptors (PPARs) are lipid-activated transcription factors of the nuclear receptor superfamily with three distinct subtypes namely PPAR alpha, PPAR delta (PPARd) and PPAR gamma. All these subtypes heterodimerizes with Retinoid X receptor (RXR) and have different physiological functions. […] To identify the compounds that inhibit PPAR-delta signaling, GeneBLAzer PPAR delta UAS-bla HEK293H cell line (Invitrogen, Carlsbad, CA, USA) containing a beta-lactamase reporter gene under the control of an Upstream Activator Sequence (UAS) was used to screen the Tox21 compound library. The cytotoxicity of the Tox21 compound library against the PPARd-bla cell line was tested in parallel by measuring the cell viability using CellTiter-Glo assay (Promega, Madison, WI) in the same wells.
# Tox21 Assay Protocol Summary: PPARd-bla cells were dispensed at 3000 cells/5uL/well in 1536-well black wall/clear bottom plates using a Multidrop Combi (Thermo Fisher Scientific, Waltham, MA) dispenser. After the assay plates were incubated at 37 C and 5% CO2 for 5 h, 23 nL of compounds dissolved in DMSO, positive controls or DMSO only was transferred to the assay plate by a Pintool station (Kalypsys, San Diego, CA), followed by addition of 1ul L165041 (300 nM, final concentration in the wells). The assay plates were incubated at 37 C for 17 h, and then 1 uL of LiveBLAzerTM B/G FRET substrate was added using a Bioraptr Flying Reagent Dispenser (FRD) workstation (Beckman Coulter, Indianapolis, IN, USA). The assay plates were incubated at room temperature for 2 h and fluorescence intensity was measured by an Envision plate reader (PerkinElmer, Shelton, CT). For cell viability readout that measures cytotoxicity, 3 ul/well of CellTiter-Glo reagent was added into the assay plates using a Bioraptr FRD. After 30 min incubation at room temperature, the luminescence intensity in the plates was measured using a ViewLux plate reader (PerkinElmer).
# On the % scale 0 is the no-effect control and ±100 the full control effect.
row,Compound,"viability change, negative = cytotoxic"
1,C/C=C(\C)C=O,-3.15% [at 80.4 µM]
2,CCCCC(CC)CCC(CC(C)C)OS(=O)(=O)O (stereo not given),0.714%
3,O=C(O)Cc1c(Cl)ccc(Cl)c1Cl,-4.25%
4,C=CCn1cc[n+](C)c1,1.54% [at 80.4 µM]
5,Cc1cc(N)no1,1.11% [at 80.4 µM]
6,CCCCCCCCCCCCCCCCN(C)C,1.6% [at 6.26 µM]
7,CCCCc1ccc(Cl)cc1,1.11%
8,Cc1cc(C)c(C)c(C)c1,-0.0693%
9,C[Si](C)(C)O[Si](O)(O)O,-23.1%
10,CCCCCCCC(=O)N(C)C,-3.35%
11,CC(C)(C)c1ccc(N)cc1,8.84%
12,C[C@H]1COc2c(C3(N)CC3)c(F)cc3c(=O)c(C(=O)O)cn1c23,12.3%
13,CCCCCCCCCCCCCCBr,1.9% [at 80.4 µM]
14,CN(C)CCc1c[nH]c2ccc(CS(=O)(=O)N3CCCC3)cc12,5.44%
15,CCCCCCCCS(=O)(=O)O,15.8% [at 80.4 µM]
16,O=S(=O)(O)CC(O)CCl (stereo not given),0.539%
17,CC(C)(C)OC=O,-2.18% [at 80.4 µM]
18,CCOC(=O)[C@H](CCc1ccccc1)N[C@H]1CS[C@H](c2cccs2)CN(CC(=O)O)C1=O,16.4%
19,COC(=O)c1ccccc1Cl,2.08%
20,CCCC(=O)C(CC)Sc1ccoc1C (stereo not given),0.113%

row,Compound,"viability change, negative = cytotoxic"
1,CNCCc1ccccn1,4.92%
2,CC(O)CCCCn1c(=O)c2c(ncn2C)n(C)c1=O (stereo not given),6.89%
3,CCCCCCCOC(C)=O,-3.81%
4,CC(C)CC(=O)N[C@H](C(=O)N[C@H](C(=O)N[C@@H](CC(C)C)[C@@H](O)CC(=O)N[C@@H](C)C(=O)N[C@@H](CC(C)C)[C@@H](O)CC(=O)O)C(C)C)C(C)C (Isovaleryl-VV[Sta]A[Sta]-OH),-14.2%
5,Cc1cc(O)c(Cl)cc1C,8.64%
6,Cc1ccc(N)nc1,1.94%
7,CC(C)(C)C(=O)CC(=O)C(C)(C)C,2.65% [at 80.4 µM]
8,CCCCC(O)/C=C(C)/C=C/C=C/C(=O)N1CCCC1=O (stereo not given),-9.86%
9,CCN1CCN(C(=O)N[C@@H](C(=O)N[C@@H]2C(=O)N3[C@@H]2SC(C)(C)[C@H]3C(=O)O)c2ccccc2)C(=O)C1=O,12.8%
10,Cc1ccccc1OCC(=O)O,-0.641%
11,O=C(O)P(=O)(O)O,1.9%
12,CCCCCCC(O)CO (stereo not given),-21.5%
13,O=Cc1ccccc1S(=O)(=O)O,-1.15%
14,BrCCOc1ccccc1,6.81% [at 80.4 µM]
15,CCN(CC)CC,4.47% [at 80.4 µM]
16,CC(=O)SC[C@@H](C)C(=O)N1CCC[C@H]1C(=O)N[C@@H](Cc1ccccc1)C(=O)O,-0.594%
17,O=Cc1ccc(C(=O)O)cc1,8.84% [at 80.4 µM]
18,C/C(=N\O)c1ccc(OCC(=O)N2CCCCC2)cc1,0.166%
19,CC(C)CC(O)Cc1ccccc1 (stereo not given),19.4%
20,CCCCNCC,-0.754%
